Screening results as filed in PubChem BioAssay.
A selection: hits, their analogues and other compounds. The true share with any hit is near 4.2%.
AHR activator – human AHR activation. P35869. AID 2796. activation, % at 5 µM. actives 2.5% (n = 320,000). AHR-responsive luciferase reporter cells, luminescence; in the data active = activation above about 47%;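 also: 0% = vehicle wells and 100% = reference agonist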
Target sequence (P35869 whole entry, looked up): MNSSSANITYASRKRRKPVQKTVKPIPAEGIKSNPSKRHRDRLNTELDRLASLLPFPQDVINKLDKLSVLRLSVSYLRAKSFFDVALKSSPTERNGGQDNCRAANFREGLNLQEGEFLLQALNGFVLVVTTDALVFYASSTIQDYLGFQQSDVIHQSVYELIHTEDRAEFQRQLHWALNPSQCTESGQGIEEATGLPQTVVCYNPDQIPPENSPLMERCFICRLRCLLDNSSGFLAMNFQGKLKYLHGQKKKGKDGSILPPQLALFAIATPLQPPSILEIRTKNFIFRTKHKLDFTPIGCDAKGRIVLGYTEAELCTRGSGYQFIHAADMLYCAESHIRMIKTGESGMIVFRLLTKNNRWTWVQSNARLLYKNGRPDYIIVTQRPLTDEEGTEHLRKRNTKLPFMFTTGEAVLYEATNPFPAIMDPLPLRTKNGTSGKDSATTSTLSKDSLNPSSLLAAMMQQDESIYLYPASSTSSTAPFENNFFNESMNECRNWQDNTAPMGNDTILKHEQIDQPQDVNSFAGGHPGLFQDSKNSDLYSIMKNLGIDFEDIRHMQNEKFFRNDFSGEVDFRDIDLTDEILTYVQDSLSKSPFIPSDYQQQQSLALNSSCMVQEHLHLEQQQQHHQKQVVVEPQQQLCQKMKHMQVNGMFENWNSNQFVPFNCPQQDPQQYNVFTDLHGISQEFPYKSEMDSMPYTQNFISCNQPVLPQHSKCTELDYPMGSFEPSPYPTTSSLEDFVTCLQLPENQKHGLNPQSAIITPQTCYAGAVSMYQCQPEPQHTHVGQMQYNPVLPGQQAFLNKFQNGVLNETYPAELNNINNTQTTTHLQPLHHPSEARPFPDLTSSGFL
Wnt act – Wnt/beta-catenin pathway activation | Wnt/beta-catenin reporter cell assay, activator, plate reader | activation, % at 9.35 µM | actives 1.2% (n = 300,000); in the data active = activation above about 30%, passing the limit was not always enough; inconclusive = no clear call, values can overlap the other calls;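 also: 0% = neutral control wells and 100% = positive control wells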
FXN GAA850 act – activators of GAA850 frataxin (FXN) promoter | HEK293 lucGAA850 FXN promoter luciferase reporter, 24 h; percent of 10 µM SAHA response | activation, % at 6 µM | actives 0.56% (n = 360,000) | AID 540364;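 active = activation above the average of all compounds screened plus 3 SD, cutoff fixed separately per campaign, cut at about 7.5% in these data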;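 also: 0% = DMSO wells and 100% = 10 µM SAHA wells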
MITF act – MITF TRPM1 promoter activation in melanoma cells; SK-MEL-5 TRPM1-promoter luciferase, 24 h; % of positive control, neutral wells = 0; activation, % at 12.5 µM; actives 0.75% (n = 300,000);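 active = mean activation of at least 80% with every replicate also reaching 80%; inconclusive = mean reaches 80% but some replicate falls short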;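 also: 0% = neutral control wells and 100% = parthenolide positive control wells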
esBAF inh – SWI/SNF esBAF complex inhibition; mouse ES cells, Bmi1-luciferase knock-in reporter, 24 h; 100% = twice the neutral-well signal; reporter increase, % at 12.5 µM; actives 2% (n = 350,000); AID 602393; in the data active = activation above about 40%; inconclusive = no clear call, values can overlap the other calls;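 also: 0% = median of the plate's neutral control wells and 100% = double that signal; a rise in the Bmi1 reporter signal indicates esBAF inhibition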
An asterisk follows results filed as active; ? = inconclusive; / = no result shown.

SMILES	AHR activator	Wnt act	FXN GAA850 act	MITF act	esBAF inh
O=C(N/N=C/c1cccc(F)c1)c1cc(-c2ccco2)nc2ccccc12	10	20	-1	9	79*
C/C(=C\c1ccc(N)cc1)c1nc2ccccc2[nH]1	15	2	3	?	64*
COc1ccc(S(=O)(=O)N(C)C[C@@H]2Oc3ccc(NS(=O)(=O)c4cn(C)cn4)cc3C(=O)N([C@H](C)CO)C[C@H]2C)cc1	/	/	/	/	1
CS(=O)(=O)N(CC(=O)Nc1ccc2c(c1)OCO2)Cc1ccc(Cl)cc1	65*	-3	3	-3	-7
C[C@@H]1CN([C@@H](C)CO)S(=O)(=O)c2ccc(-c3cccc(C#N)c3)cc2O[C@@H]1CN(C)C(=O)Nc1cc(F)ccc1F	/	/	/	/	-11
C[C@@H]1CN([C@@H](C)CO)C(=O)c2cc(NC(=O)Nc3ccc4c(c3)OCO4)ccc2O[C@H]1CN(C)C(=O)Nc1ccccc1	/	/	/	/	4
COc1ccc2sc(-c3ccccc3OC)c(C#CCCO)c2c1	74*	1	0	-17	3
CCOc1ccccc1Nc1ncnc2ccccc12	10	/	-5	-3	-37
CCOC(=O)c1nn(-c2ccc(C)c(C)c2)cc1O	0	/	2	?	46*
Cc1cccc(OCC(=O)Nc2sc3c(c2C#N)CCC3)c1	0	-2	4	74	84*
Cc1ccccc1C(=O)NC1CCCCCCC1	11	14	5	61	15
C[C@H]1CN([C@@H](C)CO)C(=O)Cc2cc(NC(=O)CCCN(C)C)ccc2O[C@H]1CN(C)S(=O)(=O)c1ccc(Cl)cc1	/	/	/	/	1
O=C(CNS(=O)(=O)c1ccccc1)OCC(=O)c1c[nH]c2ccccc12	47*	-4	2	/	-4
O=C(Oc1ccc(-c2ccccc2)cc1)N1CCCCC1	-10	/	7	127*	?
COc1ccccc1NC(=O)Nc1ccc2c(c1)C(=O)N(C)C[C@H](OC)[C@@H](C)CN[C@@H](C)CO2	/	/	/	/	5
COCC#Cc1cnc2c(c1)C(=O)N([C@H](C)CO)C[C@@H](C)[C@H](CN(C)C(=O)Nc1cccc(F)c1)O2	/	/	/	/	1
Cc1cccc(OCc2nc(C#N)c(NCCN(C)C)o2)c1	-2	-4	1	6	3
Cc1nc(C(C)NC(=O)CCc2nnc(CCCc3ccccc3)o2)c(C)s1 (stereo not given)	15	64*	5	100*	70*
CN1C(=O)c2cc(NC(=O)c3ccc4c(c3)OCO4)ccc2OC[C@@H]2O[C@H](CC(=O)O)CC[C@@H]21	/	/	/	/	-3
O=C1/C(=C/c2cccnc2)CCc2c1[nH]c1ccccc21	73*	5	-7	?	/
Oc1ccc(N=Cc2ccc(O)c(O)c2)cc1	2	/	-1	/	-14
CC(Oc1ccc(Cl)cc1Cl)c1nc(-c2ccc(NC(=O)c3cccnc3)cc2)no1 (stereo not given)	7	/	0	0	11
Cc1oc2ccc(OC(=O)N3CCOCC3)cc2c1C(=O)OC(C)C	47*	/	0	-7	7
COc1cccc(S(=O)(=O)N[C@H]2CC[C@H](CC(=O)NCc3ccccc3)O[C@@H]2CO)c1	/	/	/	/	0
CCOc1ccc(NC(=O)N2CCc3ccccc3C2)cc1	67*	5	3	36	?
SMILES	AHR activator	Wnt act	FXN GAA850 act	MITF act	esBAF inh
COc1ccc(-c2cc(-c3ccccc3)nc(SCC(=O)Nc3nccs3)c2C#N)cc1	-1	-1	3	3	/
CN(C(=O)c1cc2c(s1)-c1ccccc1S(=O)(=O)C2)c1ccccc1	7	7	3	8	110*
CN1CCc2c(sc(/N=C/c3cccs3)c2C(N)=O)C1	70*	/	-1	/	27
C[C@H](CO)N1C[C@H](C)[C@@H](CN(C)C(=O)Nc2ccc(F)cc2)Oc2ccc(NC(=O)CCC(F)(F)F)cc2CC1=O	/	/	/	/	0
Cc1ccc(C(=O)NC(C#N)=C(Cl)Cl)cc1	/	77*	/	/	/
O=C(N/N=C/c1cccs1)c1ccccn1	3	16	5	42	/
O=C(Nc1c(-c2ccccc2)nc2ccccn12)c1ccccc1	3	-1	0	-7	0
CN1CCN(C(=O)C[C@@H]2CC[C@H]3[C@@H](COC[C@H](O)CN3C(=O)Nc3ccc(Cl)cc3)O2)CC1	/	/	/	/	11
CC(=O)c1cc(Cl)ccc1OC(=O)c1ccco1	16	/	1	-8	4
CCNC(=O)COc1ccc(OCc2ccccc2)cc1	0	15	1	32	15
CCOC(=O)Nc1sc2c(c1C#N)CCC(C)C2 (stereo not given)	37	/	2	83*	?
O=C(/C=C\Nc1ccc2c(c1)OCO2)c1ccc2c(c1)OCO2	14	34*	0	13	/
CN1C[C@@H]2[C@H](c3ccccc31)[C@H](CO)N2C(=O)C1CCCC1	/	/	/	/	0
CON(C)C(=O)/C=C/c1ccc([B-](F)(F)F)cc1	/	7	1	21	47*
CC(C)Cc1nnc(NC(=O)Nc2ccccc2)s1	17	38*	5	96*	53*
CN(C)c1ccc(C=Cc2ccnc3ccccc23)cc1N	/	39*	/	/	-10
CN(C)C(=O)[C@H]1[C@H](CO)[C@H]2Cn3c(ccc(C4=CCCCC4)c3=O)[C@@H]1N2Cc1ccncc1	/	/	/	/	-4
CCOC(=O)c1cnn(-c2ccc(C)cc2)c1N	2	44*	4	77	56*
COc1ccc2[nH]c(=O)c(CNc3ccccc3C)cc2c1	7	39*	7	16	/
O=C(CCN1CCCCC1)NCC[C@@H]1CC[C@@H](NC(=O)C2CCOCC2)[C@H](CO)O1	/	/	/	/	1
CCOC(=O)c1cccc(C(=O)Nc2nc3ccc(OC)cc3s2)n1	14	14	2	46	/
O=[N+]([O-])c1ccccc1N/N=C\c1ccccc1F	9	57*	4	75	63*
O=C(OCc1cc(=O)n2cc(Br)ccc2n1)C1COc2ccccc2O1 (stereo not given)	2	-1	4	-4	0
CC(C)NC(=O)Nc1ccc2c(c1)CC(=O)N([C@@H](C)CO)C[C@@H](C)[C@H](CN(C)Cc1ccc(C(=O)Nc3ccccc3N)cc1)O2	/	/	/	/	-4
O=C(C[C@H]1C[C@@H]2c3cc(NS(=O)(=O)c4ccc(F)cc4)ccc3O[C@@H]2[C@@H](CO)O1)N1CCCCC1	/	/	/	/	10
O=S(=O)(Cc1ccccc1)NCC[C@H]1CC[C@@H](NS(=O)(=O)c2ccc(F)cc2)[C@@H](CO)O1	/	/	/	/	9
Cn1c(/C(C#N)=C(\O)c2ccc([N+](=O)[O-])cc2)nc2ccccc21	5	-3	2	8	/
Cc1cc(/C(N)=N/OC(=O)c2ccc(Cl)cc2)no1	-5	0	3	/	45
CCCNC(=O)Nc1ccc2c(c1)C(=O)N(C)[C@@H]1CC[C@@H](CC(=O)NCCCN(C)C)O[C@@H]1CO2	/	/	/	/	9
